# Measurements reported in paper PMC4336329 (PLoS ONE, 2015).
# Hit rate of the full screen: of about 310,000 compounds, about 14,000 (4.5%) showed an effect of 50% or more. Effects have a minus sign here. The full list was thinned out, with strong results kept by preference.
# Molecular target: human ether-à-go-go-related gene (hERG) potassium channel (human, UniProt Q12809)
# Test: primary screen, population patch clamp on CHO cells stably expressing hERG; higher = less effect of the substance
# 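Note: peak tail current of the secondary pulse compared with the same well before compound.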
# Chain of human ether-à-go-go-related gene (hERG) potassium channel (Q12809 whole entry, looked up): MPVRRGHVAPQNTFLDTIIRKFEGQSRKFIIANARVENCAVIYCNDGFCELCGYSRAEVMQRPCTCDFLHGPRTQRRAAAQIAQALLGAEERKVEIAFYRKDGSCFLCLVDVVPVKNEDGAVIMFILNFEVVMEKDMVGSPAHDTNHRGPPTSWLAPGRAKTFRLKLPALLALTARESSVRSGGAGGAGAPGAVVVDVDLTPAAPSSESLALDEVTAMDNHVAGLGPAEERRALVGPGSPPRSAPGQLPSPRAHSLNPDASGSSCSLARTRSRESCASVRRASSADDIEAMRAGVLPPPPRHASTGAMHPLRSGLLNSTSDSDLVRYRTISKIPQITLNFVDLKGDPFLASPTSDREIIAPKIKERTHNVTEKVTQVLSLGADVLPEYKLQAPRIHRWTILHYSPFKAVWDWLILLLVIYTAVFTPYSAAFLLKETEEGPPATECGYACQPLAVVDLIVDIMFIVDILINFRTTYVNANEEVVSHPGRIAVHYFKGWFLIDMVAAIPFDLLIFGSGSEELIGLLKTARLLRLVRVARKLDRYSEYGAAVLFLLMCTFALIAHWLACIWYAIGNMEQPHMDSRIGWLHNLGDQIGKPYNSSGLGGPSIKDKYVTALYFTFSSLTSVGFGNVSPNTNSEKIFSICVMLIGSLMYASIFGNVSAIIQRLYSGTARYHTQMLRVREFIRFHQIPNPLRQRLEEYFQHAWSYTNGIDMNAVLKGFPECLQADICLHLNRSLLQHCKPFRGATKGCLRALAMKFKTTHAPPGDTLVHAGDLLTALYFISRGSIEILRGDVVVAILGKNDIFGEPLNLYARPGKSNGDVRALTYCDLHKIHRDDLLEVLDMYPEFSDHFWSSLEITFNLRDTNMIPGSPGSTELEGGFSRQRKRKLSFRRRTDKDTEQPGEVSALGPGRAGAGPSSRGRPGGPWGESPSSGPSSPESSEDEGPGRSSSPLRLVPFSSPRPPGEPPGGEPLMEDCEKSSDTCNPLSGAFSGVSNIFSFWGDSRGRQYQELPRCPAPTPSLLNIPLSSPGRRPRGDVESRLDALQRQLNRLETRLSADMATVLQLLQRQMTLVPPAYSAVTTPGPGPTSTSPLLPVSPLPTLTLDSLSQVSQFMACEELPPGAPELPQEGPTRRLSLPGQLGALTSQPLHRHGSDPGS
row,SMILES,"hERG current change (%, negative = inhibition) at 10uM"
1,CCC(C)(C)n1nnnc1C(c1cccs1)N1CCCCC1 (stereo not shown),-19.4%
2,CC(=O)c1ccc(-c2ccc(/C=C(/Sc3n[nH]c(C)n3)C(=O)O)o2)cc1,-42.7%
3,Cc1cc(C)n(-c2cccc(CN(C)Cc3nc(-c4cnccn4)no3)c2)n1,10.8%
4,CCN1CCN(c2cc3c(nn2)Oc2ccccc2N3C)CC1,-41.1%
5,CCOC(=O)CSc1ccc2nnc(CCNS(=O)(=O)c3ccc(C)cc3)n2n1,4.23%
6,O=C(CCCNS(=O)(=O)c1cccc2nsnc12)NCCc1ccccc1,5.61%
7,COc1ccc(C(=O)c2c3ccc([N+](=O)[O-])cc3[n+]([O-])n2CCCC(N)=O)cc1,-34.6%
8,O=C1Cc2ccccc2Sc2ccc(Cl)cc21,16%
9,COc1cccc(O)c1CN1CCC(n2nccc2NC(=O)c2ccc3c(c2)OCO3)CC1,-24%
10,Cc1ccc(C(=O)Nc2ccccc2N2CCOCC2)cc1S(=O)(=O)N1CCOCC1,-55.3%
11,COCCNC(=O)c1ccc2c(c1)S(=O)(=O)c1cc(Cl)ccc1C2=O,-3.38%
12,CC(C)(C)C(=O)Nc1ccc(S(=O)(=O)N2CCCC2)cc1,4.25%
13,CCCCN(CC)CCNC(=O)c1cn(C)c(=O)c2c1c1ccccc1n2C,-24.6%
14,CCN1CCN(S(=O)(=O)c2ccc(Cl)c(C(=O)Nc3ccc(OC(F)F)cc3)c2)CC1,-70.4%
15,Cc1cc(NC(=O)C2COc3ccccc3O2)no1 (stereo not shown),-0.48%
16,Cc1ccc(OCc2ccc(C(=O)Nc3ccc(S(N)(=O)=O)cc3)o2)cc1,12.4%
17,COCCN(Cc1cn(C)nc1-c1ccccc1F)C(C)C,15.5%
18,COc1ccccc1Nc1nc(N)nc(CN2CCC(Cc3ccccc3)CC2)n1,-84.5%
19,CCOP(=O)(O)c1ccccc1OCCCCCOc1ccccc1P(=O)(O)OCC,14.5%
20,Cc1ccc2c(CN3CCC(C)CC3)cc(=O)oc2c1,-50%
21,Cc1ccc(S(=O)(=O)/N=C2\C=C(Nc3cccc(C(=O)O)c3)C(=O)c3ccccc32)c(C)c1,27.9%

row,SMILES,"hERG current change (%, negative = inhibition) at 10uM"
1,N#Cc1c(-c2ccccc2)ccn(Cc2cccc(Cl)c2)c1=O,8.43%
2,COc1ccc(C)cc1S(=O)(=O)N1CCCC(C(=O)NC2CC2)C1 (stereo not shown),-0.49%
3,COc1ccc(C(=O)CN2CCN(c3ccc(F)cc3)CC2)cc1,-38.3%
4,O=C(C1=C[C@H](c2ccc(Br)cc2)C[C@H](OCCCCO)O1)N1CCN(Cc2ccccc2)CC1,-80.8%
5,Cc1ccc2nc(Cl)c(C3CC(c4ccco4)=NN3S(C)(=O)=O)cc2c1 (stereo not shown),-62.6%
6,COc1ccc(CCNC(=O)Cn2nc(C)n3nc(-c4ccccc4)cc3c2=O)cc1OC,2%
7,COc1ccc(-c2nc(CSCC(=O)N3CCN(C)CC3)c(C)o2)cc1OC,11.7%
8,O=C(Nc1nnc(CSCc2ccccc2F)s1)c1cccc([N+](=O)[O-])c1,-0.45%
9,COc1ccc(CCNC(=O)c2ccccc2C(=O)NCCc2ccc(OC)c(OC)c2)cc1OC,3.48%
10,CC(=O)c1c(N2CCN(C)CC2)nc(=S)n(-c2cc(C)ccc2C)c1C,28.7%
11,CCOC(=O)NNc1nncc2ccccc12.Cl,2.17%
12,COc1ccc(S(=O)(=O)Cc2ccc(C(=O)NC3CCCCC3)o2)cc1,-2.17%
13,O=C(O)c1cn(Cc2ccccc2)c2ccc(Cl)cc2c1=O,-76.3%
14,COc1cc(OC)c(C2SCCS2)c(OC)c1,2.14%
15,O=c1[nH]c(CN2CCN(S(=O)(=O)/C=C/c3ccccc3)CC2)nc2ccccc12,-66.5%
16,COC(=O)C1NN=C(C(=O)c2ccc(Br)cc2)C1c1cccc(Br)c1 (stereo not shown),2.42%
17,C/C(=N\NC(=O)c1ccc(CSc2nncn2C)cc1)c1ccc(C#N)cc1,-26%
18,COc1ccc(C(=O)NCC(=O)NCC(=O)OCc2ccc(Cl)cc2)cc1,-6.07%
19,COc1ccc(CCNC(=O)CCC(=O)N2CCN(S(=O)(=O)c3ccccc3)CC2)cc1OC,4.4%
20,CCc1ccccc1NC(=O)COc1ccc2c(=O)c(Oc3cc(C)ccc3C)coc2c1,10.5%
21,COC(=O)c1ccc(NC(=O)c2ccc3c(c2)C(=O)N(Cc2cccnc2)C3=O)cc1,-23.2%

row,SMILES,"hERG current change (%, negative = inhibition) at 10uM"
1,COc1ccc(-c2cn[nH]c2-c2ccc(OCc3ccc([N+](=O)[O-])cc3)cc2O)cc1,-9.1%
2,O=C(O)C(=O)O.OCc1ccccc1OCCCN1CCC(Cc2ccccc2)CC1,-75%
3,O=C(C1Cc2ccccc2CN1S(=O)(=O)c1ccc(F)cc1)N1CCOCC1 (stereo not shown),-18%
4,O=C(CSc1ncnc2c1nnn2Cc1ccccc1F)NCC1CCCO1 (stereo not shown),-2.7%
5,O=C(N/N=C/c1ccc([N+](=O)[O-])s1)c1cccnc1,5.77%
6,Cc1ccc(C)c(S(=O)(=O)N2CCCC2CNC(=O)c2ccc([N+](=O)[O-])cc2)c1 (stereo not shown),-81.8%
7,NC(=O)c1ccc(NC(=O)CNC(=O)c2sc3ccccc3c2Cl)cc1,0.282%
8,O=C(NCCN1CCOCC1)c1cc(-c2ccc(Cl)s2)nc2ccccc12,-5.22%
9,Cc1cnc(C(=O)Nc2ccc(F)cc2)cn1,-0.2%
10,NS(=O)(=O)c1ccc(CCNC(=O)Nc2ccc(Cl)c(Cl)c2)cc1,15.3%
11,COc1ccc(C2CC(c3ccccc3)=NN2C(=O)CN2CCN(Cc3ccccc3)CC2)cc1 (stereo not shown),-31.2%
12,CCC(C)Sc1nnc(NC(=O)C2CCN(C(=O)c3ccco3)CC2)s1 (stereo not shown),-57.2%
13,O=C1Nc2cc(C(=O)NCCCN3CCOCC3)ccc2S/C1=C/c1ccccc1F,-29.8%
14,S=C(NCc1ccc(Cl)cc1)N1CCN(c2ccccn2)CC1,-23.9%
15,COc1ccc(CNC(=O)c2c(C)nc3ccccn23)cc1,-12.1%
16,CCc1ccc(CN(C(=O)c2cc3ccccc3oc2=O)C2CCS(=O)(=O)C2)cc1 (stereo not shown),-56.5%
17,CC1CCc2c(sc3nc4n(c(=O)c23)CCS4)C1 (stereo not shown),-10.3%
18,O=[N+]([O-])c1ccc(Cc2ccccn2)cc1,-15.7%
19,CCN(CC)CCCNC(=O)c1oc2ccc3c(c2c1C)C(O)CC(C)(C)O3 (stereo not shown),-4.08%
20,COc1ccc([N+](=O)[O-])cc1C(=O)NC1CCN(Cc2ccccc2)CC1.Cl.O,-55.3%
21,Cc1ccc2nc(CCl)[n+]([O-])c(-c3ccccc3)c2c1,1.16%

row,SMILES,"hERG current change (%, negative = inhibition) at 10uM"
1,N#Cc1nc(COc2cccc(Cl)c2)oc1NCc1ccncc1,-73.7%
2,CCOC(=O)c1ccc(NC(=O)c2nc[nH]c2C(=O)N2CCc3ccccc3C2)cc1,0.122%
3,COc1cccc(C(=O)NCC(=O)OCC(=O)c2ccccc2)c1,2.59%
4,Cc1ccc(N(CC(O)CN2CCCC2)S(=O)(=O)c2ccccc2)cc1 (stereo not shown),-68.2%
5,Cc1ccc(CO/N=C/C2=C(Cl)c3ccccc3CC2)cc1,16.8%
6,COc1ccc(C(=O)c2c3ccc(C(F)(F)F)cc3[n+]([O-])n2CCC[NH3+])cc1.[Cl-],-73.3%
7,COc1cccc(CNCCc2c[nH]c3ccccc23)c1OC.Cl,-11.1%
8,Cc1cccc(Cn2c(C(C)O)nc3ccccc32)c1 (stereo not shown),5.37%
9,O=C(Nc1ccc(C(=O)N2CCCCC2)cc1)c1ccccc1Br,8.24%
10,COCc1cc(C)nc(OCC(=O)N/N=C/c2ccc(-c3cc([N+](=O)[O-])ccc3Cl)o2)c1C#N,18%
11,Cn1c(Cn2c(=O)sc3ccccc32)nnc1SCc1cccc(F)c1,-11.6%
12,Cc1ccc2c(c1)c1c(n2CC(O)CN2CCCCCC2)CCCC1.Cl (stereo not shown),-65.6%
13,CCOc1ccc(CN(C)CC(O)COC(c2ccc(OC)cc2)c2ccc(OC)cc2)cc1 (stereo not shown),-77.4%
14,Cc1nnc(NC(=O)CSc2nc3c(c(=O)n(C)c(=O)n3C)n2C(C)C)s1,-0.769%
15,CCc1ccc2[nH]c(=O)c(CN(CCCN3CCOCC3)C(=O)Nc3ccccc3)cc2c1,-54.2%
16,CCCCCN(C(=O)CCC(=O)OCc1ccccc1Cl)c1c(N)n(CCCC)c(=O)[nH]c1=O,-49.8%
17,COc1ccc(NC(=O)COC(=O)C2CC(=O)N(Cc3ccc(C)cc3)C2)cc1 (stereo not shown),-12.7%
18,COc1c(C)cc(C(=O)C2CCCN(C(=O)c3cc(C)nc(C)n3)C2)cc1C (stereo not shown),7.89%
19,CC(NS(=O)(=O)c1ccc(Cl)cc1)C(=O)Nc1ccc2c(c1)OCCO2 (stereo not shown),-19.4%
